# Results reported in PubChem BioAssay AID2012 (Sanford-Burnham Center for Chemical Genomics, 2009).
# The whole screen tested about 290,000 compounds, of which about 2,700 (0.93%) were called active. No rule for the calls is given here. The full list was thinned out, with actives kept by preference.
# Biological target: Eukaryotic translation initiation factor 4H (Homo sapiens) (UniProt Q15056)
# Assay: eIF4H binding inhibition – biochemical, uHTS, fluorescence polarization, translation initiation inhibitor project, primary screen (AID 2012);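 also: calls also rest on retests at 20 µM and on dose response follow-up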
# Details: eIF4H fluorescence polarization binding assay, stronger effect = higher value
SMILES,inhibition (at 35 µM),"inhibition (confirmation average, at 20 µM)"
C=CCn1c(=O)c(C(=O)Nc2ncccc2O)c(O)c2ccccc21,22% (inactive),–
c1ccc(C2=Nc3cccc4cccc(c34)N2)cc1,-0.5% (inactive),–
CC(=O)NCCNC(=O)c1cc(-c2cccc3ccccc23)nc2ccccc12,0.8% (inactive),–
Cc1cc(F)ccc1S(=O)(=O)N1CCCOC1CNC(=O)C(=O)NCCC1=CCCCC1 (stereo not given),-0.8% (inactive),–
CCC(Oc1ccccc1C)C(=O)Nc1ccc(S(=O)(=O)Nc2cc(C)on2)cc1 (stereo not given),-3.3% (inactive),–
Cc1ccc2c(c1)N(CC(=O)N1CCC(C)CC1)C(=O)c1cccnc1O2,-17.4% (inactive),–
COc1ccc(Cl)cc1NC(=O)CCN1CCOCC1,-3.3% (inactive),–
CNc1nc(-c2ccccc2)cc(-c2ccccc2)n1,-3.9% (inactive),–
O=C(O)C1CCCCC1C(=O)N1CCN(S(=O)(=O)c2ccc(F)cc2)CC1 (stereo not given),-6.9% (inactive),–
Cc1cc(C)cc(OCC(=O)NNC(=O)CCN2C(=O)c3ccccc3C2=O)c1,2.3% (active),87.4%
Cc1ccc(OCC(=O)c2cc(C)n(Cc3ccco3)c2C)c([N+](=O)[O-])n1,101% (active),86.9%
Cc1ccc(Cc2cnc(N)s2)o1,65.8% (active),93.7%
CCn1cc(C(=O)NCCC(=O)NCCO)c(=O)c2cc3c(cc21)OCO3,13.7% (inactive),–
CCN(CC)c1ccc(/C=N/NC(=O)c2cnccn2)c(O)c1,1.5% (inactive),–
COc1ccc(-c2noc(CNC(=O)C(C)Oc3ccccc3)n2)cc1 (stereo not given),-4.8% (inactive),–
CCOC(=O)N1CC=C2C(C#N)=C(N)C(C#N)(C#N)[C@H](c3cccs3)[C@H]2C1,63.3% (active),–
CN1CCN(C(=O)c2ccccc2NC(=O)COc2ccccc2Cl)CC1,-9.2% (inactive),–
CCOC(=O)CSc1nc(N2CCOCC2)c2c(c1C#N)CC(C(C)C)OC2 (stereo not given),-6.3% (inactive),–
NC(=O)CN1CCCC1c1ccc2c(c1)OCCO2 (stereo not given),4.2% (inactive),–
CC(NC(=O)COc1ccc(-c2ccccc2)cc1)C1CCCO1 (stereo not given),-6.9% (inactive),–
CCc1c(C)nc2cc(-c3cccs3)[nH]n2c1=O,4.5% (inactive),–
CCCc1ccc(OCCNC(=O)c2ccccc2Br)cc1,8.8% (inactive),–
COc1ccc(-c2c(-c3ccc(OC)cc3O)nc(C)nc2C(F)(F)F)cc1,-5.5% (inactive),–
Cc1cc(C(=O)CSc2nc(N)cc(=O)[nH]2)c(C)n1Cc1ccco1,43.2% (inactive),–

SMILES,inhibition (at 35 µM),"inhibition (confirmation average, at 20 µM)"
Cc1ccc(C2Nc3cccc4cccc(c34)N2)cc1,41% (inactive),–
O=C1CN(C(=O)c2ccccc2F)C(c2ccc(F)cc2)c2cc(F)ccc2N1 (stereo not given),-4.2% (inactive),–
Cc1ccc(NC(=O)Nc2cccnc2)cc1,2.1% (inactive),–
COc1ccc(-c2cc(C(=O)N(C)Cc3ccc(OC)c(OC)c3OC)c3ccccc3n2)cc1OC,10.7% (inactive),–
COc1ccc(/C=C2\SC(=S)N(CCCC(=O)NC3CCCC3)C2=O)cc1OC,48.7% (inactive),–
CCOc1c(OC)cccc1C(=O)NCC1(c2ccccc2)CCCC1,-6% (inactive),–
Cc1ccc(NC(=O)CCC(=O)c2ccc(Br)cc2)cc1,-5% (inactive),–
O=C(O)Cn1c(Cc2ccccc2)nc2ccccc21,-6.9% (inactive),–
Cc1c(C(C)(C)O)[nH]c2ccc(C#N)cc12,2.9% (inactive),–
COc1ccc(CNC(=O)c2cc3c(=O)n4ccccc4nc3n(CC3CCCO3)c2=N)cc1 (stereo not given),-5.4% (inactive),–
COc1ccc(Nc2nc(=O)[nH]nc2C)cc1,3.5% (inactive),–
O=C(CCc1ccccc1)NNC(=O)COc1ccc(Cl)cc1,0.4% (inactive),–
COc1ccccc1OCc1ccc(C(=O)NC(C)c2ccccc2)o1 (stereo not given),-6.4% (inactive),–
Cn1cccc1C(=O)N1CCc2ccccc2C1,-1.9% (inactive),–
O=C(COC(=O)CCC(=O)c1cccs1)NCc1ccco1,87% (active),63.4%
COc1ccc(CSc2nnnn2-c2ccc(O)cc2)cc1F,-12% (inactive),–
Nc1ccc(S(=O)(=O)NC(=O)c2ccccc2)cc1,-6.9% (active),95.5%
COc1cc(C(=O)OCC(=O)NC(C)CCc2ccccc2)cc(OC)c1OC (stereo not given),5.2% (inactive),–
CSc1nc(-c2ccco2)nn1C(=O)CCc1ccccc1,-7.7% (inactive),–
COc1ccc(OC)c(Nc2nc(-c3ccc(O)c(O)c3)cs2)c1,65.5% (active),–
COc1ccc(OC)c(-n2c(-c3ccn[nH]3)n[nH]c2=S)c1,-6% (inactive),–
COc1ccccc1CCNC(=O)c1c(C)nn(CC(C)C)c1Cl,-10.7% (inactive),–
O=C1NC(c2cccc(Cl)c2)Nc2ccccc21 (stereo not given),-8.5% (inactive),–
CN1CCc2nc(SC(C(=O)O)c3ccccc3)c(C#N)c(-c3cccs3)c2C1 (stereo not given),76.7% (active),–

SMILES,inhibition (at 35 µM),"inhibition (confirmation average, at 20 µM)"
O=C(NCCCc1ccccc1)C(=O)NCC1OCCN1S(=O)(=O)c1ccccc1 (stereo not given),-4.1% (inactive),–
CN1/C(=c2/s/c(=C3/C(=O)N(c4ccccc4)NC3=Nc3ccccc3)n(C)c2=O)C(C)(C)c2ccccc21,75.5% (active),–
O=C(NCCN1CCOCC1)c1ccc(/C=C2\Sc3ccccc3N(Cc3ccc(F)cc3)C2=O)cc1,-7.3% (inactive),–
COc1ccccc1NC(=S)N1CCN(c2ccc(F)cc2)CC1,-0.9% (inactive),–
Cc1cc(/C=N/Nc2ccc([N+](=O)[O-])cn2)c(C)n1-c1cccc(C(=O)O)c1,54.4% (active),–
Cc1ccc(NC(=O)C(CC(=O)O)C2CCCO2)c(C)c1 (stereo not given),-7% (inactive),–
Cc1ccc(C)c(C(C)NC(=O)C2CCCO2)c1 (stereo not given),92.8% (active),–
O=C(N/N=C/c1c(Cl)[nH]c2ccccc12)c1sc2ccccc2c1Cl,-8.2% (inactive),–
COc1ccc(OC)c(-n2nnnc2SCC(=O)Nc2cc(C)ccc2OC)c1,0% (inactive),–
Cn1cccc1/C=N/NC(=O)CNc1cccc2ccccc12,-6.2% (inactive),–
CCC(Cc1ccccc1)NS(=O)(=O)c1ccc2c(c1)NC(=O)CS2 (stereo not given),-2.9% (inactive),–
CCC1C(=O)NCCN1C(=O)c1ccc2nc(Cc3ccc(OC)cc3)oc2c1 (stereo not given),-1.1% (inactive),–
O=C(Nc1ccc(S(=O)(=O)Nc2ccccn2)cc1)c1ccccc1,-9.1% (inactive),–
CC(=O)N(CN1C(=O)C2CC=CCC2C1=O)c1cccc(Cl)c1 (stereo not given),26% (inactive),–
COCCCn1c2nc3ccccc3nc2c2c(=O)n(Cc3ccc(Cl)cc3)c(C)nc21,-0.3% (inactive),–
Cc1[nH]n(C(N)=S)c(=O)c1N=Nc1ccc(Cl)cc1Cl,13.7% (inactive),–
CC1CN(C(=O)CCC(=O)NCCCN2CCC(Cc3ccccc3)CC2)c2cc(Cl)ccc2O1 (stereo not given),6% (inactive),–
O=C(NCc1cccnc1)c1ccccc1NC(=O)c1c(F)cccc1F,-10.7% (inactive),–
Cc1nn(Cc2ccccc2)c(C)c1NS(=O)(=O)c1ccccc1,-5.2% (inactive),–
COc1ccc(COC(=O)c2ccc(Cl)c(S(=O)(=O)N3CCOCC3)c2)cc1F,1.3% (inactive),–
Cc1ccc(C(=O)OC2CCCN(C)C2)cc1 (stereo not given),-3.9% (inactive),–
O=C(CCC(=O)n1ncc2ccccc21)NCc1ccccc1Cl,-5.2% (inactive),–
Cc1ccc(C)c(N2CCN(C(=O)CCCCCn3c(=S)[nH]c4ccc(N5CCOCC5)cc4c3=O)CC2)c1,1.4% (inactive),–
CCN(CC(=O)NCc1cccs1)C(=O)c1cccc(S(=O)(=O)Nc2ccccc2OC)c1,35.7% (active),53.9%

SMILES,inhibition (at 35 µM),"inhibition (confirmation average, at 20 µM)"
CCC(C)(C)NC(=O)C(c1ccc(O)cc1)N(Cc1ccco1)C(=O)CCC(=O)Nc1ccccn1 (stereo not given),-7% (inactive),–
CCCCCCc1cc2cc(-c3nnc(-c4ccccc4)o3)c(=O)oc2cc1O,70.4% (active),–
Cc1cc2oc(=O)cc(CN(C)Cc3ccc(OC(F)F)cc3)c2cc1Cl,-2.2% (inactive),–
CCCc1cc(C(=O)Nc2ccc(Cl)cn2)cs1,2.5% (inactive),–
CCc1ccc(-c2nc(SCC(=O)NC3CCCC3)n[nH]2)cc1,45.6% (inactive),–
CC(C)c1ccc(OCC(O)CN2CCN(c3ccccn3)CC2)cc1 (stereo not given),-9.3% (inactive),–
C=CCOc1cccc(CNCc2cccnc2)c1,10.5% (inactive),–
Cc1ccccc1CN1CCC(C(=O)Nc2ccc(Oc3cccnc3)cc2)CC1,-4.5% (inactive),–
CCc1ccccc1S(=O)(=O)Cc1ccc(C(=O)NCCc2ccccc2)o1,-13% (inactive),–
CCCSc1nc(NCc2ccco2)c2c3c(sc2n1)COC(C)(CC)C3 (stereo not given),4.7% (inactive),–
COc1ccccc1C(=O)N/C(=C/c1ccco1)C(=O)Nc1ccc(C(=O)O)cc1,59.8% (active),65.3%
COCC(C)n1c(C)cc(C(=O)COc2ccc(C)nc2[N+](=O)[O-])c1C (stereo not given),70.1% (active),70.5%
NC(=O)c1c(NC(=O)CSc2nc(N)cc(=O)[nH]2)sc2c1CCCC2,15.5% (inactive),–
Cn1c(=O)n(Cc2ccco2)c(=N)c2c3c(sc21)CCCC3,-14.4% (inactive),–
O=c1c2ccccc2ncn1/N=C/c1ccccc1,4.2% (inactive),–
COc1ccccc1OCCCC(=O)Nc1ccc2c(c1)OCCO2,-2.5% (inactive),–
Cc1cccc(N2CCN(C(=O)/C=C/c3ccco3)CC2)c1C,57.3% (active),101%
CCOC(=O)c1c(C)[nH]c(C2=NNC(=NC(C)COC)SC2)c1C (stereo not given),-1.8% (active),93.1%
O=S(=O)(c1ccc(Br)cc1)N1CCC(c2nc3ccccc3[nH]2)CC1,-8.2% (inactive),–
Cc1ccc(C(C[N+](=O)[O-])c2c(C)cc3ccccn23)cc1 (stereo not given),54.1% (active),84.9%
CN(C(=O)c1cc2c(=O)n3ccccc3nc2s1)C1CCCCC1,-4.1% (inactive),–
O=C(N/N=C/c1ccccc1O)C1CCCC1,-4.4% (inactive),–
